Data: the OligoGym collection

biological target: GPBAR1; assay: pooled miR-30 sensor sort-seq; sequence = guide strand; conditions: shRNA
Further: reference of the scale not given here.

Sequence | sensor-assay potency score (higher = more potent)
TTGGGTGGTAGGCAATGCTGGG | -0.797
TGCACTGGCACTTCCTAGGGAG | -0.377
ACTGCTTTGGCTGCTTGGGTGG | -1.37
TAGCGCTGATCGCCCAGCCCCA | -1.62
ATGTGGGCAATGCCAGACCCGT | -2.11
TGGTAGGCAATGCTGGGGCCGG | -1.84
TTCCACAGCCCTGGCAATGTGG | -1.2
CTGTGTAGCGCTGATCGCCCAG | -1.64
AGGAGGGACAACAGTGTCCCAG | -1.92
TGGGTGGTAGGCAATGCTGGGG | -1.2
TGCTTTGGCTGCTTGGGTGGTA | -0.379
TGTGTAGCGCTGATCGCCCAGC | -1.16

biological target: GPIHBP1; assay: as above; conditions: shRNA

Sequence | sensor-assay potency score (higher = more potent)
ATGTGAGCAGTTCTGCGTCAGG | -1.72
ATCCTCATCTTCCTCGTCGTAG | -0.474
TTGCACAGGCTGGACTGGCAGC | -1.25
TTCCTCTTCCTCCTGCTGTGTC | -0.491
TTCCTCGTCGTAGTCATCTGGC | -0.201
TCGTCGTAGTCATCTGGCCCGT | -1.29
TCATCTTCCTCGTCGTAGTCAT | -0.418
ATGAGGGTTGTGCAGGTCTGGC | -1.69
TTCAACCTCATCCTCATCTTCC | -0.334
TTGTGCAGGTCTGGCCATGTGA | -0.97
TGTTGGTCTCCTCCTCTTCAAC | -1.59
